Among the data in PubChem BioAssay (Tox21) are Potency values, retold here.

Several values for one entry are separate records, joined by “and”; a condition that tells them apart may be missing. Identical values can stand only once. Inconclusive results are not listed. Activity calls are given as the source filed them. Unless noted, calls come from the whole dose curve; as a rule, active = well fitted cell-killing curve with a large enough effect in the repeat runs; inconclusive = weak or mixed curves; inactive = no such curve, though single readings can be large or run the other way.
Potency is the fitted concentration of half-maximal effect.

Sequence of Peroxisome proliferator-activated receptor delta (Homo sapiens) (Q03181 whole entry, looked up): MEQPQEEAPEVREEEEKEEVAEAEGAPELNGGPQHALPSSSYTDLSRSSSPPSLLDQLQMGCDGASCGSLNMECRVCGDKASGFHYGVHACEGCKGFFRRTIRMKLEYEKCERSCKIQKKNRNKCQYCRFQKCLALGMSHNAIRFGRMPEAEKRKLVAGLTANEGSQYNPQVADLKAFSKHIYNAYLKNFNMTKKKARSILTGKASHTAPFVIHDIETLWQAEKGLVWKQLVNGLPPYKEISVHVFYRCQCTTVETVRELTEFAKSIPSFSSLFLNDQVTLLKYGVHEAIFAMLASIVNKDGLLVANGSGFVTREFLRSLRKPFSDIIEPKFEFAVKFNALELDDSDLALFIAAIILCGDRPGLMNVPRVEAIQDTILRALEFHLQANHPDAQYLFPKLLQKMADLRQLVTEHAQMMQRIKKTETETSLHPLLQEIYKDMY

Tested on in one assay: not listed separately
As to the kind of experiment: qHTS assay to identify small molecule antagonists of the peroxisome proliferator-activated receptor delta (PPARd) signaling pathway - cell viability counter screen (AID 743213). Note: nearly all actives have a fitted effect of over 50% in size. As to conditions: PPARd-bla HEK293H viability, CellTiter-Glo luminescence, 17 h; series mostly up to 62 µM. In a few lines: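 Same-well viability: cells pre-incubated 5 h, dosed with compound plus 300 nM L165041, kept 17 h at 37 C, FRET substrate 2 h RT, then CellTiter-Glo 30 min RT and luminescence.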
For the molecule `CC(C)c1ccc2c(c1)CC[C@H]1[C@](C)(CN)CCC[C@]21C`, the Potency was 21.9 µM (active).

As for `[Cl][Bi]([Cl])([c]1ccccc1)([c]1ccccc1)[c]1ccccc1`, the Potency was 4.87 µM (active).

`Cc1cc(CCN2CCN(c3nsc4ccccc34)CC2)cc2c1NC(=O)CC2(C)C`: the Potency was 19.5 µM (active).

`CCCCN(CCCC)c1ccc(C(=O)c2ccccc2C(=O)O)c(O)c1`: the Potency is 44.1 µM (active).

As for `Oc1cc2ccccc2c2ccccc12`, the Potency is 5.49 µM (active).

Consider `C=CC(=O)OCC(CO)(COC(=O)C=C)COC(=O)C=C`, for which the Potency is 19.6 µM (active) and 13.8 µM (active).

For the molecule `CS(=O)(=O)CCNCc1ccc(-c2ccc3ncnc(Nc4ccc(OCc5cccc(F)c5)c(Cl)c4)c3c2)o1`, the Potency is 21.1 µM (active).

Turning to `CN(C)C(=O)C1(N2CCCCC2)CCN(CC[C@@]2(c3ccc(Cl)c(Cl)c3)CN(C(=O)c3ccccc3)CCO2)CC1`, the Potency is 16.2 µM (active).

Consider `CCCCCCCCCCCCc1ccc(O)cc1`, for which the Potency was 24.5 µM (active).

As for `CC(C)(C)C(=O)OCOC(=O)C1N2C(=O)CC2S(=O)(=O)C1(C)C` (stereo not drawn), the Potency entry is “inactive”.

Consider `O=S1(=O)CC(Cl)(Cl)C(Cl)(Cl)C1`, for which the Potency is 3.89 µM (active).

The next assay has as its target Peroxisome proliferator-activated receptor delta (Homo sapiens) (UniProt Q03181). As to the kind of experiment: qHTS assay to identify small molecule antagonists of the peroxisome proliferator-activated receptor delta (PPARd) signaling pathway (AID 743215; active = well fitted inhibition curve with a large enough effect in the signal ratio in the repeat runs, not every such curve was filed as active; the % refers to the signal ratio;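 note: cells stimulated with agonist L165041 at 300 nM final during compound exposure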). As to conditions: HEK293H PPARd-UAS-bla, beta-lactamase FRET ratio, antagonist, 17 h; series mostly up to 62 µM. In a few lines: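 Agonist L165041 (300 nM final) added with compound to PPARd-bla HEK293H UAS-bla reporter cells; 17 h incubation at 37 C. Read-out: LiveBLAzer FRET substrate, 2 h at room temperature, fluorescence intensity.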
With `C=CC(=O)OCCn1c(=O)n(CCOC(=O)C=C)c(=O)n(CCOC(=O)C=C)c1=O`, the Potency was 13.8 µM (active).

For `C[C@H](CCC(=O)O)[C@H]1CC[C@H]2[C@@H]3CC[C@@H]4C[C@H](O)CC[C@]4(C)[C@H]3CC[C@]12C`, the Potency entry is “inactive”.

In the case of `C[C@@H](NCCCc1cccc(C(F)(F)F)c1)c1cccc2ccccc12`, the Potency was 29.8 µM (active).

For `CC(C)(C)C(=O)OCOC(=O)[C@@H]1N2C(=O)[C@@H](NC(=O)[C@H](N)c3ccccc3)[C@H]2SC1(C)C`, the Potency result was “inactive”.

Consider `Clc1ccc2cc3ccccc3cc2c1`, for which the Potency result is “inactive”.

`Cc1[nH]cnc1C[C@H]1CCc2c(C)c3ccccc3n2C1=O`: the Potency result is “inactive”.

Consider `C=CC(=O)OCC(CO)(COCC(COC(=O)C=C)(COC(=O)C=C)COC(=O)C=C)COC(=O)C=C`, for which the Potency is 4.31 µM (active).

With `NNc1nc(-c2ccc(N)cc2)cs1`, the Potency result is “inactive”.

For the molecule `Cc1cc(CCN2CCN(c3nsc4ccccc34)CC2)cc2c1NC(=O)CC2(C)C`, the Potency is 19.5 µM (active).

Regarding `O=C(Nc1cccc(Cl)c1)OCC#CCCl`, the Potency was 11 µM (active).

`C[n+]1cc2c3c(ccc2c2ccc4cc5c(cc4c21)OCO5)OCO3`: the Potency is 2.59 µM (active).

Turning to `CC(C)(C)C(=O)OCOC(=O)C1N2C(=O)CC2S(=O)(=O)C1(C)C` (stereo not drawn), the Potency was 2.11 µM (active).
